Results: PubChem BioAssay

test: binders of probe aFGF2 on microarray, primary screen, stem cell growth factor project, biochemical, small-molecule microarray, fluorescence 635/667 (AID 1067); conditions: higher = more signal;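 also: measures binding of biotinylated aFGF2 protein to printed compounds on slides; z-score merges feature fluorescence and signal-to-noise across triplicate slides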

Question: Which composite z-score does the source give for COCCOC(=O)N1C(=O)[C@@]2(c3cc(C#CCNC(N)=O)ccc31)[C@H](C(=O)NC[C@H](O)c1ccccc1)[C@H]1C(=O)O[C@H](c3ccccc3)[C@H](c3ccccc3)N1[C@@H]2c1ccc(OCCO)cc1 here?
Answer: 0.0198

Question: Which composite z-score does the source give for COC(=O)[C@@]1(Cc2ccc(F)cc2)[C@H]2c3cc(C(=O)N(C)C)n(CCn4cc([N+](=O)[O-])nc4C)c3C[C@H]2CN1C(=O)c1ccccc1 here?
Answer: 0.22

Question: For CN(C)CCCCNC(=O)[C@H]1C[C@H]2C(=O)N[C@@H](Cc3ccccc3)C(=O)N2[C@H]1c1cccc(OCCO)c1, which composite z-score is on record?
Answer: -0.158

Question: With CCCCN1CC=CC23O[C@@H]4/C=C\CCC(C)OC(=O)C4[C@H]2C(=O)N(C(C)CO)[C@@H]3C1=O (stereo partly specified) as the molecule, how does the composite z-score read?
Answer: -0.164

Question: For CCCCC(=C=CC[C@@H](O)c1cccc(OCCO)c1)CCO, which composite z-score is on record?
Answer: -0.057

Question: For CN1C=C(C(=O)OCCS(C)(=O)=O)C(C(=O)OCCS(C)(=O)=O)=CC(CCCO)=CC1c1ccc(CN2CCCC2)cc1 (stereo unspecified), which composite z-score is on record?
Answer: 0.0126

Question: With C#CCN(C/C=C/c1ccccc1)[C@H](CO[Si](C)(C)C(C)(C)C)c1ccccc1 as the molecule, how does the composite z-score read?
Answer: -0.0815

Question: For O=C1O[C@H](c2ccccc2)[C@H](c2ccccc2)N2[C@H]1[C@@H](C(=O)N1CCN(c3ncccn3)CC1)[C@]1(C(=O)Nc3ccccc31)[C@H]2c1ccc(O)cc1, which composite z-score is on record?
Answer: -0.0718

Question: For [N-]=[N+]=NCc1ccccc1[C@@H]1OC(c2ccc(OCCCO)cc2)=N[C@]1(Cc1ccccc1)C(=O)NCc1ccccc1, which composite z-score is on record?
Answer: 0.227

Question: With C=CCOC(=O)[C@H]1[C@@H]2C(=O)O[C@@H](c3ccccc3)[C@@H](c3ccccc3)N2[C@@H](c2ccc(OCCOC(=O)[C@@H]3C[C@@H]4C(=O)N[C@@H](CC(C)C)C(=O)N4[C@@H]3c3ccc(O)cc3)cc2)[C@]12C(=O)Nc1ccc(I)cc12 as the molecule, how does the composite z-score read?
Answer: -0.158

Question: For CC(C)CNC(=O)[C@@]1(C)c2ccccc2C(=O)N(Cc2cc(F)cc(C(F)(F)F)c2)[C@H]1c1ccc(CO)cc1, which composite z-score is on record?
Answer: -0.0422

Question: For NCCCC[C@@H]1NC(=O)[C@H]2C[C@@H](C(=O)O)[C@@H](c3cccc(OCCO)c3)N2C1=O, which composite z-score is on record?
Answer: 0.097

Question: For CC(C)C[C@@H]1NC(=O)[C@H]2C[C@@H](C(=O)NCCCCCNC(=O)CS)[C@@H](c3ccc(O)cc3)N2C1=O, which composite z-score is on record?
Answer: 0.283

Question: With CO[C@H]1O[C@H](CO)[C@@H](OC(=O)Nc2ccccc2)[C@@H]2OC(=O)[C@H](Cc3ccccc3)C/C=C/C[C@@H](Cc3ccccc3)C(=O)O[C@@H]12 as the molecule, how does the composite z-score read?
Answer: 0.0732

Question: With CC(C)CNC(=O)[C@@H]1c2ccccc2C(=O)N(Cc2ccccc2Cl)[C@H]1c1ccc(CO)cc1 as the molecule, how does the composite z-score read?
Answer: -0.129

Question: Which composite z-score does the source give for CCc1cccc(NC(=O)O[C@H]2[C@H](OC(=O)Nc3ccc4c(c3)OCO4)[C@H](OC(=O)Nc3ccc4c(c3)OCO4)[C@@H](OC)O[C@@H]2CO)c1 here?
Answer: -0.0158

Question: Which composite z-score does the source give for CCN(CC)c1ccc(N2CC=CC34O[C@@H]5C=CCOC(=O)[C@@H]5[C@H]3C(=O)N(CCCO)[C@@H]4C2=O)cc1 (stereo partly specified) here?
Answer: -0.062

Question: Which composite z-score does the source give for C=C(CCCC)/C(=C/C[C@H](OC(C)=O)c1cccc(OCCO)c1)c1cc(C(=O)OC)ccc1OC here?
Answer: -0.0852

Question: With C=C(COC)/C(=C/C[C@H](OC(=O)c1ccncc1)c1ccc(OCCO)cc1)c1cc(C(=O)OC)ccc1OC as the molecule, how does the composite z-score read?
Answer: 0.0436

Question: Which composite z-score does the source give for NC(=O)NCC#Cc1ccc2c(c1)[C@]1(C(=O)N2)[C@H](C(=O)Nc2nc3ccccc3s2)[C@H]2C(=O)O[C@H](c3ccccc3)[C@H](c3ccccc3)N2[C@@H]1c1ccc(OCCO)cc1 here?
Answer: 0.0526

Question: For C=CCNC(=O)[C@H]1[C@@H]2C(=O)O[C@@H](c3ccccc3)[C@@H](c3ccccc3)N2[C@@H](c2ccc(O)cc2)[C@]12C(=O)Nc1ccc(C#CC3=CCCCC3)cc12, which composite z-score is on record?
Answer: -0.0449

Question: Which composite z-score does the source give for C=CCC(OC(C)=O)[C@@H]1[C@@H](N(Cc2cccc3ccccc23)C(=O)c2ccc(-c3ccccc3)cc2)c2cc(OCCCO)ccc2N1C(=O)c1ccc2ccccc2n1 (stereo partly specified) here?
Answer: -0.0158

Question: With O=C1c2ccccc2[C@](Cc2ccccc2I)(C(=O)O)[C@H](c2ccc(CO)cc2)N1Cc1ccccc1 as the molecule, how does the composite z-score read?
Answer: -0.101

Question: With CC(C)[C@@H](C(=O)O)n1cc(-c2ccccc2)nn1 as the molecule, how does the composite z-score read?
Answer: -0.0894

Question: For C/C=C/CN(C(=O)C#Cc1ccccc1)[C@H](CO[Si](C)(C)C(C)(C)C)c1ccccc1, which composite z-score is on record?
Answer: -0.237

Question: With COCCOC(=O)N1C(=O)[C@@]2(c3cc(C#CCCO)ccc31)[C@H](c1ccc(O)cc1)N1[C@H](c3ccccc3)[C@H](c3ccccc3)OC(=O)[C@H]1[C@@H]2C(=O)N1CCc2cc(OC)c(OC)cc2C1 as the molecule, how does the composite z-score read?
Answer: -0.0004
